High-throughput results from PubChem.
Sampled rows, rich in hits. Any-hit rate of the full collection: about 9.4%.
SARS PLP yeast = SARS-CoV PLP inhibition in yeast | 0.19% of 330,000 active | S. cerevisiae expressing SARS-CoV PLpro, growth rescue | Potency, µM (doses to about 32.9 µM), without a hit: top-dose activity, positive = growth rescue, hits mostly activators; calls by dose curve; further: 0% is about no effect; nearly all actives have a fitted effect of over 55% in size
Pf growth 96h = P. falciparum growth inhibition at 96 hours | Potency, µM (series often up to 28.7 µM), inactives show at the top dose activity change, negative = inhibition, actives largely listed as inhibitors | P. falciparum luciferase reporter growth, 96 h | 6.9% of 320,000 active; further: on the % scale 0 is the no-effect control and ±100 the full control effect
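Readout is luminescence from an integrated firefly luciferase in P. falciparum. Red cells, 2% hematocrit and 0.05% parasitemia final, were cultured with compound through two parasite generations (96 hours) at 37 C, 5% CO2.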
AMA1-RON2 inh = disrupts binding of P. falciparum AMA1 to RON2; AlphaScreen AMA1-biotinylated RON2 peptide binding; Potency, µM (series often up to 58.2 µM), for inactives: at the highest dose activity change, negative = inhibition, actives largely listed as inhibitors; 0.2% of 360,000 active; AID 720542;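 further: 0% = vehicle wells and -100% = peptide control; nearly all actives have a fitted effect of over 45% in size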
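AMA1 (3D7) with his tag at 25 nM final met compounds first, then biotinylated RON2 peptide at 25 nM; detection used donor plus acceptor beads, 10 µg/mL apiece, read by AlphaScreen after 30 min at room temperature.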
Pf growth 48h = P. falciparum growth inhibition at 48 hours (one generation) | P. falciparum luciferase growth in erythrocytes, 48 h | Potency, µM (top dose mostly 28.7 µM), without a hit: at the highest dose activity change, negative = inhibition, usual class: inhibitors | 5.9% of 310,000 active | AID 504832; further: on the % scale 0 is the no-effect control and ±100 the full control effect
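Luciferase-expressing P. falciparum in infected erythrocytes (2% hematocrit, 0.1% parasitemia final) in RPMI 1640/0.5% Albumax were exposed to compound for 48 hours at 37 C, 5% CO2; growth read as luminescence.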
Active calls of the source: *; ? = inconclusive; nt = not tested or not shown; ! = not confirmed by another sample; [ ] = dose if it differs, or a comment. Unless noted, the call rests on the fitted dose curve; in most records, active means well fitted curve in the direction sought with a large enough effect; inconclusive means small, poorly fitted or top-dose-only effect, or another doubt; inactive means no such curve, though single readings can be large; an effect the other way counts as inactive or inconclusive. Potency means the concentration at half of the fitted maximal effect.

SMILES	SARS PLP yeast	Pf growth 96h	AMA1-RON2 inh	Pf growth 48h
O=c1cc(CN2CCN(c3ccccc3F)CC2)c2cc(O)c(-c3ccccc3)cc2o1	-4%	2.3µM*	2%	2.6µM*
COc1ccc(OC)c(S(=O)(=O)ON2C(=O)c3ccccc3C2=O)c1	-2%	2.9µM*	3%	42%
COc1ccccc1NC(=S)N(Cc1ccco1)Cc1cc2cc(C)c(C)cc2[nH]c1=O	-2%	2.1µM*	-12%	13µM*
COc1ccc(N2C(=O)c3ccc(NC(C)=O)cc3C2=O)cc1	4%	3%	-8%	25%
O=C(COC(=O)c1ccc(O)cc1O)Nc1cc(-c2ccccc2)nn1-c1ccccc1	2%	4.7µM*	-26%	12µM*
O=P(Cc1ccccc1)(c1ccccc1)c1ccccc1	21%	1%	-3%	0%
O=C(NC(NC(=S)Nc1ccc(Cl)cc1)C(Cl)(Cl)Cl)c1ccco1 (stereo unspecified)	-10%	21%	-13%	10µM*
O=C(NCCc1ccccc1)c1cccc(Br)c1	-6%	12%	-4%	146%
COc1cccc(OC)c1C(=O)Nc1c(C)n(C)n(-c2ccccc2)c1=O	0%	10µM*	9%	5%
COc1ccc(C2/C=C\CN(S(=O)(=O)c3cccc4cccnc34)CC(=O)N2Cc2ccc(F)cc2)cc1 (stereo unspecified)	-8%	12µM*	10%	?
COc1cc(CNCc2ccccn2)ccc1OCc1ccc(Cl)cc1Cl	-9%	10µM*	18%	?
CC(=O)Nc1cc(-c2ccc(N3CCN(C)CC3)cc2)cn2c(-c3ccccc3)cnc12	nt	nt	-21%	nt
CCCCc1cc(=O)oc2cc(C)cc(OCC(=O)NCc3ccccn3)c12	13%	2.6µM*	92%	2.9µM*
CC1=NN(C(=O)c2ccc(Br)cc2)C(O)(C(F)(F)OC(F)(F)F)C1 (stereo unspecified)	-43%	?	86%	4.7µM*
Cc1c(C(=O)N(Cc2ccc(Cl)cc2)C2CCS(=O)(=O)C2)oc2ccccc12 (stereo unspecified)	-6%	2%	-2%	13µM*
Cc1ccc(C(=O)NCCCNC(=O)c2ccccn2)cc1	13%	26%	36%	5%
COc1cccc(/C=N/NC(=O)c2ccc(-c3ccccc3)cc2)c1O	?	7.4µM*	57%	nt
O=C(Nc1ccc(Cl)cn1)C1CCCN1S(=O)(=O)c1cccc2ccccc12 (stereo unspecified)	-20%	?	-17%	nt
NC(=O)C(=O)NN=C1C2CC3CC(C2)CC1C3	-6%	5%	19%	0%
Cc1cc(C)n2cc(CSc3ccc(Cl)cc3)nc2n1	-2%	-4%	-8%	30%
Cc1ccc(S(=O)(=O)n2ccc3c(OCCOCCNCc4ccc(F)cc4)cccc32)cc1	-1%	10µM*	-12%	9.3µM*
CC(C)NC(=O)c1ccc(CONC(=O)OCc2ccccc2)cc1	nt	nt	1%	nt
COc1ccc(NC(=O)C2CCCN2c2nn3c(=O)cc(C)nc3s2)cc1 (stereo unspecified)	0%	?	11%	25%
O=C1CC(NC2CCN(C(=O)c3cccc(F)c3)CC2)C(=O)N1 (stereo unspecified)	0%	-4%	11%	25%
O=c1cc(O)c(-c2ccc(Cl)cc2)c(Cl)[nH]1	3%	0%	-3%	13µM*
SMILES	SARS PLP yeast	Pf growth 96h	AMA1-RON2 inh	Pf growth 48h
CC1(C)CC(=O)C(C=NCCN2CCN(C(=O)c3ccc(F)cc3)CC2)=C(O)C1	8%	35%	69%	22%
Cc1nn(-c2ccccc2)c2sc(C(=O)NC3CC3)cc12	-11%	-3%	4%	?
Cc1ccc(N(C(=O)Cn2nnc3ccccc32)C(C(=O)NCc2ccco2)c2ccc(C)o2)cc1 (stereo unspecified)	-2%	?	-1%	13µM*
CCCCC(c1nnnn1CC1CCCO1)N1CCN(c2ccccc2)CC1 (stereo unspecified)	0%	1%	-3%	-17%
CN(C)S(=O)(=O)c1ccc(Nc2ccc(-c3ccc4c(c3)OCCO4)nn2)cc1	-4%	5.9µM*	-6%	?
CC(C)CCNC(=O)CN(C)S(=O)(=O)c1cccc2nsnc12	9%	101%	4%	-2%
COc1ccc(OC)c(CC(=O)NC(c2ccccc2)c2ccccc2)c1	-1%	6.6µM*	-7%	?
Cc1ccc(NC(=O)CCc2nc3ccccc3c(=O)[nH]2)cc1S(=O)(=O)N1CCOCC1	2%	4.1µM*	-8%	?
O=C(CN1CCN(Cc2ccccc2F)C1=O)NCCN1CCOCC1	-3%	89%	-5%	nt
O=c1/c(=C\c2ccc(O)cc2)sc2n1C(c1ccccc1)C(c1ccccc1)=NN=2 (stereo unspecified)	-6%	?	-5%	?
COc1cccc(C(=O)NN2c3ccccc3CCc3ccccc32)c1	-8%	13µM*	-14%	9.3µM*
Cc1ccc(C(=O)O/N=C/c2c(N3CCOCC3)n(C)c3ccccc23)cc1	-23%	3.3µM*	69%	?
COc1ccc(C(=O)N(c2c(C)cccc2C)C(COC(C)=O)COC(C)=O)cc1	nt	nt	1%	nt
CCn1c(CCNC(=O)c2ccc(OC)c(OC)c2)nc2ccccc21	10%	?	-5%	-29%
COC(=O)[C@@]1(Cc2ccc(OC)cc2)[C@H]2c3cc(C(=O)N4CCCC4)n(Cc4ccccn4)c3C[C@H]2CN1C(=O)c1ccccc1	nt	nt	59%	nt
COc1ccc(NC(=O)CNc2ccc(OC)c(S(=O)(=O)N3CCOCC3)c2)cc1	nt	nt	-2%	nt
O=C(O)c1ccc2c(c1)ncn2C1CCCCC1	?	26%	2%	?
O=C(Nc1ccccc1Cc1ccccc1)c1oc2ccccc2c1COc1ccccc1	-5%	10µM*	-11%[2.32 µM]	?
CCC(C)NCCCCOc1ccc(Br)cc1 (stereo unspecified)	1%	?	?	-6%
COc1ccc(C2C(C#N)=C(N)OC3=C2C(=O)CCC3)cc1Cn1nc(C)c([N+](=O)[O-])c1C (stereo unspecified)	-3%	24%	0%	12µM*
Cc1cccnc1NC(=O)c1ccc2c(c1)OCO2	-2%	59%	12%	73%
COc1ccc(C2(c3ccc(OC)cc3)NC(=O)N(CC(=O)NC3(C#N)CCCC3)C2=O)cc1	0%	?	4%	?
COc1ccc(OC)c(NC(=S)NN2CCOCC2)c1	7%	30%	11%	26%
CN(C)CC(O)CN1C(=O)NC(C)(C)C1=O (stereo unspecified)	0%	2.1µM*	-3%	12%
